# In ChEMBL document CHEMBL1961873, “Compounds: GSK PKIS; Assays: Nanosyn kinase panel” (2012):
# How the values were obtained:
# [1] = biological target: Glycogen synthase kinase-3 alpha (Homo sapiens) (UniProt P49840); conditions: at 0.1 µM
# [2] = biological target: Glycogen synthase kinase-3 alpha (Homo sapiens) (UniProt P49840); conditions: at 1 µM
# [3] = biological target: Glycogen synthase kinase-3 beta (Homo sapiens) (UniProt P49841); conditions: at 0.1 µM
# [4] = biological target: Glycogen synthase kinase-3 beta (Homo sapiens) (UniProt P49841); conditions: at 1 µM
# [5] = biological target: Homeodomain-interacting protein kinase 1 (Homo sapiens) (UniProt Q86Z02); conditions: at 0.1 µM
# [6] = biological target: Homeodomain-interacting protein kinase 1 (Homo sapiens) (UniProt Q86Z02); conditions: at 1 µM
# [7] = biological target: Homeodomain-interacting protein kinase 4 (Homo sapiens) (UniProt Q8NE63); conditions: at 0.1 µM
# Chain of Homeodomain-interacting protein kinase 4 (Homo sapiens) (Q8NE63 whole entry): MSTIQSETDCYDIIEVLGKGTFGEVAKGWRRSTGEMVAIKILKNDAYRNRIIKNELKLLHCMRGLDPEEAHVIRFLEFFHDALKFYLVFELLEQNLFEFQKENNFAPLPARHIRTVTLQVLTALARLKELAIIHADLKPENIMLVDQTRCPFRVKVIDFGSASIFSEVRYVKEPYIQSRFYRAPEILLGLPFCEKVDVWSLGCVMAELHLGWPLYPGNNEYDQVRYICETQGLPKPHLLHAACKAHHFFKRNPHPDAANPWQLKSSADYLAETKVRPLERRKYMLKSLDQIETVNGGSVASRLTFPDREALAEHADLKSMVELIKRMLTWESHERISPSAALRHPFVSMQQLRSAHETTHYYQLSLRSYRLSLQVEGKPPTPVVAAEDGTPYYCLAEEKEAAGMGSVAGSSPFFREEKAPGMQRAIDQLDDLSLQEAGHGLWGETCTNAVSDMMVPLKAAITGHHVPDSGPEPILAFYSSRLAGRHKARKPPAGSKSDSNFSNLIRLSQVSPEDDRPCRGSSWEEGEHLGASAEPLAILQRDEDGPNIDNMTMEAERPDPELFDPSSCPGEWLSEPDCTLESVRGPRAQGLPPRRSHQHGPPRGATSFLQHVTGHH
# [8] = biological target: Homeodomain-interacting protein kinase 4 (Homo sapiens) (UniProt Q8NE63); conditions: at 1 µM
# [9] = biological target: Mitogen-activated protein kinase 9 (Homo sapiens) (UniProt P45984); conditions: at 0.1 µM
# [10] = biological target: Mitogen-activated protein kinase 9 (Homo sapiens) (UniProt P45984); conditions: at 1 µM
# [11] = biological target: Mitogen-activated protein kinase 1 (Homo sapiens) (UniProt P28482); conditions: at 0.1 µM
# [12] = biological target: Mitogen-activated protein kinase 1 (Homo sapiens) (UniProt P28482); conditions: at 1 µM
# [13] = biological target: Mitogen-activated protein kinase 3 (Homo sapiens) (UniProt P27361); conditions: at 0.1 µM
# [14] = biological target: Mitogen-activated protein kinase 3 (Homo sapiens) (UniProt P27361); conditions: at 1 µM
# [15] = biological target: SRSF protein kinase 3 (Homo sapiens) (UniProt Q9UPE1); conditions: at 0.1 µM
# [16] = biological target: SRSF protein kinase 3 (Homo sapiens) (UniProt Q9UPE1); conditions: at 1 µM
# [17] = biological target: Mitogen-activated protein kinase 14 (Homo sapiens) (UniProt Q16539); conditions: at 0.1 µM
# [18] = biological target: Mitogen-activated protein kinase 14 (Homo sapiens) (UniProt Q16539); conditions: at 1 µM
# [19] = biological target: Mitogen-activated protein kinase 11 (Homo sapiens) (UniProt Q15759); conditions: at 0.1 µM
# Chain of Mitogen-activated protein kinase 11 (Homo sapiens) (Q15759 whole entry): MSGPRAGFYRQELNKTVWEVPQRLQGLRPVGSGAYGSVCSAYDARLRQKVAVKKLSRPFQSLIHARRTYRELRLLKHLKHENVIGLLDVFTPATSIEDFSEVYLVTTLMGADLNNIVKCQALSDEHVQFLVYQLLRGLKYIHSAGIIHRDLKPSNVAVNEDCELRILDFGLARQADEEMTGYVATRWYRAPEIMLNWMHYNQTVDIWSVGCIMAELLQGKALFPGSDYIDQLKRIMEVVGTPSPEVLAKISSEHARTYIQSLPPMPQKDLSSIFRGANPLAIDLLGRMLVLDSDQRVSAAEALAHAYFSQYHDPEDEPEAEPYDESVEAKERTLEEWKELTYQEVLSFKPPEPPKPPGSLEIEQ
# [20] = biological target: Mitogen-activated protein kinase 11 (Homo sapiens) (UniProt Q15759); conditions: at 1 µM
# [21] = biological target: Mitogen-activated protein kinase 13 (Homo sapiens) (UniProt O15264); conditions: at 0.1 µM
# Chain of Mitogen-activated protein kinase 13 (Homo sapiens) (O15264 whole entry): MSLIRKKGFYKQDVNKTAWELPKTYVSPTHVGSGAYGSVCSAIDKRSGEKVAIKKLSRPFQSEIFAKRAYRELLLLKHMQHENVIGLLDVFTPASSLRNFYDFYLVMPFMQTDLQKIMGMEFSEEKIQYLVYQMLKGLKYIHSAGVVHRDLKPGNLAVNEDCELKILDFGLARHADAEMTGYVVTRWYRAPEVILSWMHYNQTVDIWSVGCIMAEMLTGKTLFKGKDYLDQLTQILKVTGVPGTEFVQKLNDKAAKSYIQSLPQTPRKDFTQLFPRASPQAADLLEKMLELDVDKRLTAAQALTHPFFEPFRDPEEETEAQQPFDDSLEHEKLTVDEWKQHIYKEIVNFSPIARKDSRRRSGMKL
# [22] = biological target: Mitogen-activated protein kinase 13 (Homo sapiens) (UniProt O15264); conditions: at 1 µM
# [23] = biological target: Mitogen-activated protein kinase 12 (Homo sapiens) (UniProt P53778); conditions: at 0.1 µM
# [24] = biological target: Mitogen-activated protein kinase 12 (Homo sapiens) (UniProt P53778); conditions: at 1 µM
# [25] = biological target: SRSF protein kinase 1 (Homo sapiens) (UniProt Q96SB4); conditions: at 0.1 µM
# [26] = biological target: SRSF protein kinase 1 (Homo sapiens) (UniProt Q96SB4); conditions: at 1 µM
# [27] = biological target: Phosphatidylinositol 4,5-bisphosphate 3-kinase catalytic subunit alpha isoform (Homo sapiens) (UniProt P42336); conditions: at 0.1 µM
# [28] = biological target: Phosphatidylinositol 4,5-bisphosphate 3-kinase catalytic subunit alpha isoform (Homo sapiens) (UniProt P42336); conditions: at 1 µM
# [29] = biological target: Phosphatidylinositol 4,5-bisphosphate 3-kinase catalytic subunit delta isoform (Homo sapiens) (UniProt O00329); conditions: at 0.1 µM
# Chain of Phosphatidylinositol 4,5-bisphosphate 3-kinase catalytic subunit delta isoform (Homo sapiens) (O00329 whole entry, canonical isoform): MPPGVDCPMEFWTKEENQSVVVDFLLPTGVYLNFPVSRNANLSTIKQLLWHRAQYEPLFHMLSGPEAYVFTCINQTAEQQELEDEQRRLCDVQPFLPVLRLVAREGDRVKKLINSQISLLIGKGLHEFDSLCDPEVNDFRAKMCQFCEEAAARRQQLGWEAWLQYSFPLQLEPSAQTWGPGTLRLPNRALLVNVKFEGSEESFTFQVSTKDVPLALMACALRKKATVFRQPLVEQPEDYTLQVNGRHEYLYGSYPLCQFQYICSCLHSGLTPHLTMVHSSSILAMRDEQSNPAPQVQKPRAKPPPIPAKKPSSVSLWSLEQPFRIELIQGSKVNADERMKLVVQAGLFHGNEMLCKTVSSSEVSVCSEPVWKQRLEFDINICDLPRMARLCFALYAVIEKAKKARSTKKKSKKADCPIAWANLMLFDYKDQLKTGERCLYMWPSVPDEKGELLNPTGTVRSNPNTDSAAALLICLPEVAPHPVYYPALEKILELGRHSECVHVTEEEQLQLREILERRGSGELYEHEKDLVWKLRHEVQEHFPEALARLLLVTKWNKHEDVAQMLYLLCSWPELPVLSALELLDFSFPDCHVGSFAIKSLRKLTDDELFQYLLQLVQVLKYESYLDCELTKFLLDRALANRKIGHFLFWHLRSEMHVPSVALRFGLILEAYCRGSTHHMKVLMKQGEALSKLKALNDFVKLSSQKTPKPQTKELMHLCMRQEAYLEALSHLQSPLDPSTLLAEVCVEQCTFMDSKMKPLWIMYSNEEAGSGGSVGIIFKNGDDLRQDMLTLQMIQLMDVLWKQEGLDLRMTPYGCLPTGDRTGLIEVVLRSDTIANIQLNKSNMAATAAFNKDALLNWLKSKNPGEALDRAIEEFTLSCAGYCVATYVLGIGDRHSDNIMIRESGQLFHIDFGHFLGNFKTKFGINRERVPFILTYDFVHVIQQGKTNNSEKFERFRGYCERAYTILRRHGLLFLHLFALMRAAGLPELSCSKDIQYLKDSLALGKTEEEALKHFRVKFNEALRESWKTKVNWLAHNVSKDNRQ
# [30] = biological target: Phosphatidylinositol 4,5-bisphosphate 3-kinase catalytic subunit delta isoform (Homo sapiens) (UniProt O00329); conditions: at 1 µM
# [31] = biological target: Phosphatidylinositol 4-kinase beta (Homo sapiens) (UniProt Q9UBF8); conditions: at 0.1 µM
# Chain of Phosphatidylinositol 4-kinase beta (Homo sapiens) (Q9UBF8 2-816 limits assumed): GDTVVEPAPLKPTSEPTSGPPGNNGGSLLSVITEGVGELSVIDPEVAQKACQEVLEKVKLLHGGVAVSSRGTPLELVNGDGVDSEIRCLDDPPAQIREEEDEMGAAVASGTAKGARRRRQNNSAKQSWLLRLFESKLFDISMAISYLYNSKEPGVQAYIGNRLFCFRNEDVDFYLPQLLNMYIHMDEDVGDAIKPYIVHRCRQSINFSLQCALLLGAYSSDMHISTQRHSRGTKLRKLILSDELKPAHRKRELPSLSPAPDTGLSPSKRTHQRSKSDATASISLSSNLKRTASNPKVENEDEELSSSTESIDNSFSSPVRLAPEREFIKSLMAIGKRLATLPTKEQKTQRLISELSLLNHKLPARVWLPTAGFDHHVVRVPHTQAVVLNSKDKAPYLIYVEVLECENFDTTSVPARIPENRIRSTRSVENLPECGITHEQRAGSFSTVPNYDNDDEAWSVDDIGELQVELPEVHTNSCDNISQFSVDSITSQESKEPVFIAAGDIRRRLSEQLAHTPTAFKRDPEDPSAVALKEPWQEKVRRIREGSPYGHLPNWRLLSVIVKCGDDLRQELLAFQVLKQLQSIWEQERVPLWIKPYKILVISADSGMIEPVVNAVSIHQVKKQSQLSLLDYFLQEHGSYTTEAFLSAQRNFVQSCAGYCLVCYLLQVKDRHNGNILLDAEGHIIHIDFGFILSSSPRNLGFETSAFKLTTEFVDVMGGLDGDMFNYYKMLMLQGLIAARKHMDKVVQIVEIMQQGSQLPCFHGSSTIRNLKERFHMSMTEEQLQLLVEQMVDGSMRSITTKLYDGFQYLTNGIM
# [32] = biological target: Phosphatidylinositol 4-kinase beta (Homo sapiens) (UniProt Q9UBF8); conditions: at 1 µM
# [33] = biological target: Sphingosine kinase 1 (Homo sapiens) (UniProt Q9NYA1); conditions: at 0.1 µM
# [34] = biological target: Sphingosine kinase 1 (Homo sapiens) (UniProt Q9NYA1); conditions: at 1 µM
# [35] = biological target: Sphingosine kinase 2 (Homo sapiens) (UniProt Q9NRA0); conditions: at 0.1 µM
# [36] = biological target: Sphingosine kinase 2 (Homo sapiens) (UniProt Q9NRA0); conditions: at 1 µM
# [37] = biological target: Casein kinase II subunit alpha (Homo sapiens) (UniProt P68400); conditions: at 0.1 µM
# [38] = biological target: Casein kinase II subunit alpha (Homo sapiens) (UniProt P68400); conditions: at 1 µM
# [39] = biological target: Inhibitor of nuclear factor kappa-B kinase subunit alpha (Homo sapiens) (UniProt O15111); conditions: at 0.1 µM
# [40] = biological target: Inhibitor of nuclear factor kappa-B kinase subunit alpha (Homo sapiens) (UniProt O15111); conditions: at 1 µM
# [41] = biological target: Inhibitor of nuclear factor kappa-B kinase subunit beta (Homo sapiens) (UniProt O14920); conditions: at 0.1 µM
# [42] = biological target: Inhibitor of nuclear factor kappa-B kinase subunit beta (Homo sapiens) (UniProt O14920); conditions: at 1 µM
# [43] = biological target: Inhibitor of nuclear factor kappa-B kinase subunit epsilon (Homo sapiens) (UniProt Q14164); conditions: at 0.1 µM
# Chain of Inhibitor of nuclear factor kappa-B kinase subunit epsilon (Homo sapiens) (Q14164 whole entry): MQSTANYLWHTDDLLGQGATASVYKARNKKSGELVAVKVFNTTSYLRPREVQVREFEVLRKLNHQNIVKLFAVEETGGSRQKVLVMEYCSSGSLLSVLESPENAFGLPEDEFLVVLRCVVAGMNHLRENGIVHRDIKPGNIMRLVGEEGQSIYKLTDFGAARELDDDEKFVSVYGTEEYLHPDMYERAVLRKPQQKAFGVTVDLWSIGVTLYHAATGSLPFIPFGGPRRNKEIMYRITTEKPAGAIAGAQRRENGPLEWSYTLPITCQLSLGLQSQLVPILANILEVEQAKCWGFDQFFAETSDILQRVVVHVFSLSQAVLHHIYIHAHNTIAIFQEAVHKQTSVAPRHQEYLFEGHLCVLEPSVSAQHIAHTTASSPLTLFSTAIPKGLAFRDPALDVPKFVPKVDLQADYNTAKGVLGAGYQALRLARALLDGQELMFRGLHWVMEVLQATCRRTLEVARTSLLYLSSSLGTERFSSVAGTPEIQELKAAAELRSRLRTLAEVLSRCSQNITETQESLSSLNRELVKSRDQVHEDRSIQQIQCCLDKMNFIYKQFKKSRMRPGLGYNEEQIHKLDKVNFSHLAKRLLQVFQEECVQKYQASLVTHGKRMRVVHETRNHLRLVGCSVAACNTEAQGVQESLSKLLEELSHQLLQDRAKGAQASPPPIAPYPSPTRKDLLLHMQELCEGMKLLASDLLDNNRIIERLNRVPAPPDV
# [44] = biological target: Inhibitor of nuclear factor kappa-B kinase subunit epsilon (Homo sapiens) (UniProt Q14164); conditions: at 1 µM
# [45] = biological target: Serine/threonine-protein kinase Nek1 (Homo sapiens) (UniProt Q96PY6); conditions: at 0.1 µM
# [46] = biological target: Serine/threonine-protein kinase Nek1 (Homo sapiens) (UniProt Q96PY6); conditions: at 1 µM
# [47] = biological target: Serine/threonine-protein kinase Nek2 (Homo sapiens) (UniProt P51955); conditions: at 0.1 µM
# Chain of Serine/threonine-protein kinase Nek2 (Homo sapiens) (P51955 whole entry): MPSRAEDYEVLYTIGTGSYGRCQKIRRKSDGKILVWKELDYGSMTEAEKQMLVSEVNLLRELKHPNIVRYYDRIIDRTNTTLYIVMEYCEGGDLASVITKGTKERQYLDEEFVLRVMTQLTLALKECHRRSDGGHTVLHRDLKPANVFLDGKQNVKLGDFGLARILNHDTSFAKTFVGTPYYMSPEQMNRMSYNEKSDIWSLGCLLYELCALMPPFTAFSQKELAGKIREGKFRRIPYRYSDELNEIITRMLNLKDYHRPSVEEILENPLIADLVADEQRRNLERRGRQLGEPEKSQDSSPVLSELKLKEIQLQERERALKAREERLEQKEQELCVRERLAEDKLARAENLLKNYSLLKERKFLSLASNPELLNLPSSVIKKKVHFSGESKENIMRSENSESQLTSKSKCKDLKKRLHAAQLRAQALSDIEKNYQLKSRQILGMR
# [48] = biological target: Serine/threonine-protein kinase Nek2 (Homo sapiens) (UniProt P51955); conditions: at 1 µM
# [49] = biological target: Serine/threonine-protein kinase Nek6 (Homo sapiens) (UniProt Q9HC98); conditions: at 0.1 µM
# [50] = biological target: Serine/threonine-protein kinase Nek6 (Homo sapiens) (UniProt Q9HC98); conditions: at 1 µM
# [51] = biological target: Serine/threonine-protein kinase Nek7 (Homo sapiens) (UniProt Q8TDX7); conditions: at 0.1 µM
# [52] = biological target: Serine/threonine-protein kinase Nek7 (Homo sapiens) (UniProt Q8TDX7); conditions: at 1 µM
# [53] = biological target: Serine/threonine-protein kinase Nek9 (Homo sapiens) (UniProt Q8TD19); conditions: at 0.1 µM
# [54] = biological target: Serine/threonine-protein kinase Nek9 (Homo sapiens) (UniProt Q8TD19); conditions: at 1 µM
# [55] = biological target: Serine/threonine-protein kinase PLK1 (Homo sapiens) (UniProt P53350); conditions: at 0.1 µM
# Chain of Serine/threonine-protein kinase PLK1 (Homo sapiens) (P53350 whole entry): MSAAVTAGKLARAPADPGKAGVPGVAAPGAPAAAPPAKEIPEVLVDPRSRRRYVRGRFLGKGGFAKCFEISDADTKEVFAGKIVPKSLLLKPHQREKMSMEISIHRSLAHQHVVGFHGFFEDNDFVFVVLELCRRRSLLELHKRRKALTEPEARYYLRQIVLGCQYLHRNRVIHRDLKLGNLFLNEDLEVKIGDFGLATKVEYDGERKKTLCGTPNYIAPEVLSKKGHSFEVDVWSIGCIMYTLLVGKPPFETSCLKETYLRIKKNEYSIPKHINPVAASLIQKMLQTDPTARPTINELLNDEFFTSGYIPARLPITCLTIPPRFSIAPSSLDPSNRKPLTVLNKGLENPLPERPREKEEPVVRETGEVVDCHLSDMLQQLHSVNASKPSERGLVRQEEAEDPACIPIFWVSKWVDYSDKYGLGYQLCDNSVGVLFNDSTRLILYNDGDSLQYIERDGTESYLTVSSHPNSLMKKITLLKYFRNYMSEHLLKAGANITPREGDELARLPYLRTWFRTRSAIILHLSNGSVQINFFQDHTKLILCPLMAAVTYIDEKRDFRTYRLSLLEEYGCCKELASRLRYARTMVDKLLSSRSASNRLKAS
# [56] = biological target: Serine/threonine-protein kinase PLK1 (Homo sapiens) (UniProt P53350); conditions: at 1 µM
structure (smiles),measurement,setting,value
CNC(=O)Oc1cc(C)c(/C=C/c2cncc(C(=O)NC)c2)c(C)c1,inhibition,[1],1.71%
same,inhibition,[2],5.29%
same,inhibition,[3],1.23%
same,inhibition,[4],4.75%
same,inhibition,[5],-0.37%
same,inhibition,[6],1.2%
same,inhibition,[7],0.96%
same,inhibition,[8],3.81%
same,inhibition,[9],3.14%
same,inhibition,[10],2.28%
same,inhibition,[11],1.83%
same,inhibition,[12],2.04%
same,inhibition,[13],3.1%
same,inhibition,[14],2.72%
same,inhibition,[15],1.79%
same,inhibition,[16],1.43%
same,inhibition,[17],3.47%
same,inhibition,[18],3.16%
same,inhibition,[19],1.39%
same,inhibition,[20],2.35%
same,inhibition,[21],0.06%
same,inhibition,[22],2.61%
same,inhibition,[23],0.49%
same,inhibition,[24],1.7%
same,inhibition,[25],-1.34%
same,inhibition,[26],-4.31%
same,inhibition,[27],2.83%
same,inhibition,[28],2.08%
same,inhibition,[29],1.65%
same,inhibition,[30],0.21%
same,inhibition,[31],5.69%
same,inhibition,[32],3.41%
same,inhibition,[33],2.31%
same,inhibition,[34],0.63%
same,inhibition,[35],0.57%
same,inhibition,[36],19.7%
same,inhibition,[37],1.53%
same,inhibition,[38],0.66%
same,inhibition,[39],0.51%
same,inhibition,[40],-0.7%
same,inhibition,[41],3.06%
same,inhibition,[42],1.89%
same,inhibition,[43],2.27%
same,inhibition,[44],0.9%
same,inhibition,[45],2.1%
same,inhibition,[46],1.49%
same,inhibition,[47],2.52%
same,inhibition,[48],4.05%
same,inhibition,[49],-0.26%
same,inhibition,[50],1.16%
same,inhibition,[51],2.46%
same,inhibition,[52],2.99%
same,inhibition,[53],6.95%
same,inhibition,[54],4.01%
same,inhibition,[55],3.92%
same,inhibition,[56],2.75%
